PNC assembly inh – perinucleolar compartment assembly inhibition. activity change (PNC), negative = inhibition, % at 10 µM. PC3M PTB-GFP, PNC prevalence imaging, 16 h; active compounds read low. 140,000 compounds, 3.1% hits;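 active means readout at or below -70, meaning at least 70% loss of cells showing the perinucleolar compartment, a nuclear body marking cancer cells; inconclusive means readout between -30 and a set limit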;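 further: plate controls were DMSO wells for no effect and camptothecin positive control wells for full effect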
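Read-out is percentage of cells bearing a perinucleolar compartment, from automated 20x imaging of fixed, Hoechst-stained PC3M PTB-GFP cells. Cells were seeded 4 h, then exposed 16 h to compound (23 nl of library stock) in duplicate plates.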
12-hLO inh – inhibitors of human 12-lipoxygenase (ALOX12); P18054; purified 12-hLO, xylenol orange hydroperoxide absorbance; Potency, µM (doses to about 57.1 µM), without a hit: at the top dose activity change, negative = inhibition, most hits filed as inhibitors; 150,000 compounds, 0.12% hits; AID 1452; further: potency means the concentration at half of the fitted maximal effect; nearly all actives have a fitted effect of over 55% in size
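Hydroperoxide formation by human 12-lipoxygenase from 40 uM arachidonic acid was followed colorimetrically via ferric-xylenol orange complex, using the 573/405 nm absorbance ratio. Enzyme concentration was 150 nM, with 30 min reaction at room temperature.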
ALOX15B inhib – 15-hLO-2 (ALOX15B) enzyme inhibition. purified 15hLO-2, xylenol orange hydroperoxide absorbance. AID 881. Potency, µM (doses to about 57.1 µM), without a hit: at the highest dose activity change, negative = inhibition, most hits filed as inhibitors. 110,000 compounds, 0.56% hits. O15296; further: potency means the concentration at half of the fitted maximal effect; nearly all actives have a fitted effect of over 60% in size
Target sequence (O15296 whole entry, looked up): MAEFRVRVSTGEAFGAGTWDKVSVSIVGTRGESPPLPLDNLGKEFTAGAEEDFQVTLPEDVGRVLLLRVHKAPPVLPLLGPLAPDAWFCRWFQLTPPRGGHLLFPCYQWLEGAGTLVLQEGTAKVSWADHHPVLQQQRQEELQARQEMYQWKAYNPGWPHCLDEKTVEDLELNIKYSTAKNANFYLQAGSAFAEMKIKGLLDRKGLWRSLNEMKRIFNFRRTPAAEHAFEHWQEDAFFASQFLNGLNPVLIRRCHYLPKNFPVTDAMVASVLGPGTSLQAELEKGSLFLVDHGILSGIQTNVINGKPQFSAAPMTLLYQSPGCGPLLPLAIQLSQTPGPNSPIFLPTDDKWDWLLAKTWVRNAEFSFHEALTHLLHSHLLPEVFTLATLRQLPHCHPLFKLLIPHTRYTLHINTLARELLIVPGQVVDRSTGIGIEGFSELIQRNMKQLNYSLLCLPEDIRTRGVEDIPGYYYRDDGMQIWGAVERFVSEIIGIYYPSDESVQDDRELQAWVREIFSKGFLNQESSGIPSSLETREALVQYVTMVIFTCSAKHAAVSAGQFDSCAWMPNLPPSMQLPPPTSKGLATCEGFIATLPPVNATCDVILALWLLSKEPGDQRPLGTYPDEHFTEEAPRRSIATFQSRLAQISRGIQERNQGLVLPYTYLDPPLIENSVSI
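Read-out: hydroperoxide product oxidises ferrous iron, measured as xylenol orange complex via the 573-to-405 nm absorbance ratio after 30 min. Reaction: 50 nM enzyme, 15 min compound preincubation, 45 uM arachidonic acid, 90 min RT, Hepes pH 7.5 with Triton X-100.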
An asterisk follows results filed as active; u = inconclusive; x = no result given; [ ] = dose if it differs, or a comment. Compounds with a hit are over-represented: about 3.1% of the library has one in this group of screens. Unless noted, the call rests on the fitted dose curve; in most records, active means well fitted curve in the direction sought with a large enough effect; inconclusive means small, poorly fitted or top-dose-only effect, or another doubt; inactive means no such curve, though single readings can be large; an effect the other way counts as inactive or inconclusive. Unless noted, on the % scale 0 is the no-effect control and ±100 the full control effect.

SMILES | PNC assembly inh | 12-hLO inh | ALOX15B inhib
Cc1ccc(N(CC(=O)N/N=C/c2cc(C)n(-c3ccccc3)c2C)S(C)(=O)=O)c(C)c1 | 15 | -6% | -1%
BrC(c1cccc2ccccc12)c1cccc2ccccc12 | x | 1%[11.4 µM] | -3%[11.4 µM]
O=C(O)c1cc2cc(Cc3cccnc3)ccc2o1 | x | -1% | -4%
Cn1cccc1/C=N/n1c(-c2ccc(C(C)(C)C)cc2)n[nH]c1=S | 54 | u | 10µM*
O=C(CCCN1C(=O)/C(=C\c2cccs2)SC1=S)Nc1cccnc1 | 0 | 4% | x
CCCS(=O)(=O)N1CCCC(C(=O)NCCc2ccc(OC)c(OC)c2)C1 (centres undefined) | -92* | -2% | 10%
Cc1ccc(CN2CCN(/N=C/c3ccc(C)s3)CC2)cc1 | 53 | -3% | x
O=S(=O)(c1ccc(Br)cc1)N1CCN(S(=O)(=O)c2ccc(Br)cc2)CC1 | x | -4%[11.4 µM] | -8%[11.4 µM]
O=C([C@H](Cc1ccccc1)NS(=O)(=O)c1ccc(Cl)cc1)N1CC[C@@]2(O)CCCC[C@H]2C1 | -16 | 7% | -4%
O=C(CSc1nc2ccccc2n1-c1ccccc1)Nc1ncc(Cl)cc1Cl | -107* | -6% | x
COC(=O)Nc1nc(-c2ccccc2)c(C(=O)c2ccccc2)s1 | -98* | -3% | 5%
Cc1oc2cc(O)ccc2c(=O)c1N1C(=O)c2ccccc2C1=O | 38 | -11% | 1%
O=C1NC2(CCCCC2)Cc2ccccc21 | u | -2% | 5%
N#CC1=C(N)Oc2c(ccc3cccnc23)C1c1cccnc1 (centres undefined) | -19 | -6% | x
Cc1c(Cl)cccc1NC(CC(=O)c1ccccc1)C(=O)O (centres undefined) | -83* | -1% | x
COc1ccc(CCNC(=O)CN(c2ccc(OC)c(OC)c2)S(C)(=O)=O)cc1 | -139* | 5% | -3%
O=C(O)/C=C\c1cnc[nH]1 | x | -2% | 6%
CC(=O)Nc1ccc(OC(=O)c2ccc(Cl)cc2)cc1 | -80* | -3% | x
CCOC(=O)c1c(NC(=O)COC(=O)Cn2c(C(F)(F)F)nc3ccccc32)sc(C)c1C | u | -8% | 6%
COc1ccc(/C=C/C(=O)CC(O)(c2ccccc2)C(F)(F)F)cc1 (centres undefined) | -100* | 0% | x
COc1cc2c(cc1OC)C1(CCCC1)CNC2C (centres undefined) | -20 | 2% | x
Cc1ccc(-n2ncc3c2ncn2c(-c4ccncc4)nnc32)cc1 | -91* | 4% | -2%
COc1ccc2c(c1)c1nnc(SCC(=O)N3C(C)CCCC3C)nc1n2C (centres undefined) | 55 | -2% | 4%
CCSCCOC(=O)C1=C(C)NC2=C(C(=O)CCC2)C1c1coc2ccccc2c1=O (centres undefined) | u | -3% | -18%
c1ccc2nc(CC[C@@H]3CCCCN3)ccc2c1 | x | -2%[11.4 µM] | 1%[11.4 µM]
SMILES | PNC assembly inh | 12-hLO inh | ALOX15B inhib
Nc1ccccc1-c1nc2ccccc2[nH]1 | -83* | 2% | 10%
Cc1nc(NCc2ccccc2)c2nc(-c3ccccc3)n(CC3CCN(C)CC3)c2n1 | x | 1% | 18%
CNc1ncnc2ccc(-c3ccccc3C)cc12 | x | x | 2%
Cc1ccc(S(=O)(=O)c2cc(OC(=O)c3ccco3)ccc2OC(=O)c2ccco2)cc1 | 48 | 3% | x
CC(C)(S)[C@H](N)C(=O)O | x | 2%[11.4 µM] | 3%[11.4 µM]
Cc1cn(C(=O)c2ccccc2)c(=S)n1-c1ccc(Cl)cc1 | -100* | -7% | x
C=CCn1c(C)cc(C(=O)COC(=O)c2ccc3c(c2)NC(=O)CS3)c1C | -81* | -1% | x
CCOC(=O)C1(O)Oc2cc(OC)cc(OC)c2C(=O)C1c1ccccc1 (centres undefined) | x | -3% | -1%
N#[N+]c1ccc(Nc2ccccc2)cc1 | x | -3%[11.4 µM] | -7%[11.4 µM]
CC#CCN1c2ccccc2[C@]23C[C@@H](C(=O)OC)N(S(=O)(=O)c4c(C)noc4C)C2=NC(C(=O)OC)=C(C(=O)OC)[C@H]13 | x | -7%[11.4 µM] | x
CCOc1ccc(NC(=O)CC2C(=O)N(CC)C(=S)N2CCNC(C)=O)cc1 (centres undefined) | 11 | 0% | x
Cc1ccc(C(=O)N2CCN(c3ccc(NC(=O)c4ccc(Br)o4)cc3)CC2)cc1 | 6 | 5% | -10%
COc1ccc(CCN(C)CCc2ccc(OC)c(OC)c2)cc1OC | x | -3% | 26%
N=c1nc(N)nc(N)n1-c1ccc(S(N)(=O)=O)cc1 | x | 2%[11.4 µM] | -11%[11.4 µM]
COc1cccc(C(=O)Nc2ccc(NC(C)=O)cc2)c1 | 13 | -4% | 2%
Cn1c2c(c(=O)n(C)c1=O)C(C(F)(F)F)(C(F)(F)F)N=C(c1ccc(Cl)cc1)N2 | 30 | 1% | -6%
CC(C)OC(=O)Nc1ccc(Oc2c(F)c(F)c(F)c(F)c2F)cc1 | 18 | -6% | -8%
CCOc1ccccc1C(=O)NCCCCCC(=O)O | 106 | 0% | 12%
CC(C)CC(NC(=O)C1CCCN1C(=O)OC(C)(C)C)C(=O)NCC(N)=O (centres undefined) | u | 5% | -4%
Cc1ccccc1Oc1ccc(NC(=O)C2CC=CCC2C(=O)O)cc1 (centres undefined) | -83* | 3% | x
COc1ccc(Br)cc1C(=O)N/N=C/c1ccc2c(c1)n(C)c(=O)n2C | -82* | 1% | x
Nc1ccc(N)c(Cl)c1 | x | -11% | -16%
O=C(NNS(=O)(=O)c1ccccc1)C1CCN(S(=O)(=O)c2ccc(Cl)cc2)CC1 | -100* | 0% | x
Nc1nc2c(c(=O)[nH]1)N(C=O)C(CNc1ccc(C(=O)NC(CCC(=O)O)C(=O)O)cc1)CN2 (centres undefined) | x | -2% | 12%
CCN(CC)C(=O)Cn1c(=O)n(CCCCCC(=O)Nc2ccccc2)c(=O)c2sccc21 | -113* | 4% | x
SMILES | PNC assembly inh | 12-hLO inh | ALOX15B inhib
O[C@@H](c1cc(C(F)(F)F)nc2c(Cl)cc(Cl)cc12)[C@@H]1CCCCN1 | x | 3%[11.4 µM] | 32%[11.4 µM]
O=C(c1cc(C(F)(F)F)cc(C(F)(F)F)c1)N1CCC2(CCCN(c3ncccn3)C2)CC1 | x | -7% | 13%
Cc1cc2nnn(-c3nnc(-c4ccccc4)c4ccccc34)c2cc1C | -109* | 4% | 9%
CN(c1ccc(OCC(=O)OCC(=O)Nc2c(F)c(F)c(F)c(F)c2F)cc1)S(=O)(=O)c1ccc(F)cc1 | -107* | 0% | x
CC(C)NC(=O)N1CCCC2(CCN(C(=O)c3ccncc3)CC2)C1 | x | 0% | 3%
O=C(O)CN(CCN(CC(=O)O)CC(=O)O)CC(=O)O.[Mn] | x | 2%[11.4 µM] | 30%[11.4 µM]
C/C(=N/NC1=NCCN1)c1cn(C2=NCCN2)nc1C | x | 6%[11.4 µM] | 11%[11.4 µM]
CC(=O)NCC(=O)N[C@H](CCC(=O)O)C(=O)O | x | -5% | 8%
CCCCc1nc2c(c3c1C[C@H](C)OC3)CN(C(=O)N[C@@H](C)c1ccccc1)CC2 | x | 2%[11.4 µM] | x
CC(C)CN=C(N)N=C(N)N | x | 4%[11.4 µM] | -1%[11.4 µM]
CCc1nnc(NC(=O)CSc2nnc3ncccn23)s1 | -82* | 1% | 5%[11.4 µM]
COc1ccc(C(=O)N2CCC3(CC2)CN(c2ccccc2)C3)cc1 | x | -1% | -9%
CC(C)OCC1CC(CC(=O)NC(=S)Nc2cccc([N+](=O)[O-])c2)C(=O)O1 (centres undefined) | -100* | 0% | x
Clc1ccc(/C=N/Nc2nn[nH]n2)cc1 | -100* | -2% | x
Cn1cccc1C(=O)N1CCC2(CC1)CCN(C(c1ccccc1)c1ccccc1)CC2 | x | -3% | 7%
COc1ccc(NC(=S)NCCc2c[nH]c3ccc(OC)cc23)c(OC)c1 | 47 | -22% | u
O=C(Nc1ccc(S(=O)(=O)Nc2ncccn2)cc1)c1ccco1 | 16 | -2% | 2%
CCCCNC(=O)C(c1ccc(OCC(=O)OC)c(C(=O)OC)c1)N(Cc1ccccc1)C(=O)CCCCCN1C(=O)NC(c2ccc(-c3ccccc3)cc2)C(C(=O)OCc2ccccc2)=C1C (centres undefined) | x | 6% | -7%
Cc1c(Cc2ccccc2)sc(/N=C/c2c(O)ccc3ccccc23)c1C(N)=O | u | -17% | x
